Measurements: PubChem BioAssay (NCATS)
Inconclusive results are not listed. Entries that show only a call come without a potency. Activity calls are given as the source filed them. Calls follow the shape of the full dose curve; tested in HEK293 reporter line.

Experiment: qHTS for Inhibitors of the Functional Ribonucleoprotein Complex (vRNP) of Lassa (LASV) Arenavirus: LASV Primary Screen - GLuc reporter signal (AID 1347082); also: nearly all actives have a fitted effect of over 60% in size
Conditions: LASV minigenome vRNP, Gaussia luciferase reporter; series mostly up to 57.5 µM
Potency is read from the fitted curve at half-maximal effect.

| Compound | Potency |
| --- | --- |
| CCN(CC)CCCC(C)Nc1nc(C)cc(Nc2ccc3nc(C)cc(N)c3c2)n1 (stereo not drawn) | inactive |
| N=C(N)c1ccc(OCCCCCOc2ccc(C(=N)N)cc2)cc1 (tested in a mixture with another compound) | 7.08 µM (active) |
| O=c1cc(-c2ccccc2)[nH]c2nc(Cl)ccc12 | inactive |
| COC(=O)Nc1nc2ccc(C(=O)c3ccc(F)cc3)cc2[nH]1 | inactive |
| COc1ccc(COc2cc3oc(=O)c4cc(C(C)O)ccc4c3cc2OC)cc1 (stereo not drawn) | inactive |
| O=Nc1c(-c2c(O)[nH]c3ccccc23)[nH]c2ccccc12 | inactive |
| COc1ccc(-n2c(C)c([N+](=O)[O-])c3ccc(O)cc32)cc1 | inactive |
| CN1c2ccccc2C(=O)N2CCc3c([nH]c4ccccc34)C21 (stereo not drawn) | inactive |
| COc1ccc2c3c1OC1C[C@@H](O)C=C[C@@]31CCN(C)C2 (stereo partly drawn) | inactive |
| CNCCc1cnc(CCC(c2ccccc2)c2ccccc2)[nH]1 | inactive |
| CCOC(=O)N1CCN(/[N+]([O-])=N/Oc2ccc([N+](=O)[O-])cc2[N+](=O)[O-])CC1 | inactive |
| CC1CNCCN1S(=O)(=O)c1cccc2cnccc12 (stereo not drawn) | inactive |
| COc1ccc(NC(=O)c2ccc(-c3ccc(-c4noc(C)n4)cc3C)cc2)cc1N1CCN(C)CC1 | inactive |
| Cc1cc(Nc2ncnc3ccc(-c4ccc(CNCCS(C)(=O)=O)o4)cc23)ccc1Oc1ccn2ncnc2c1 | 15.3 µM (active) |
| CC(C)ON([C@@H](C(=O)NO)C(C)C)S(=O)(=O)c1ccc(-c2ccccc2)cc1 | inactive |
| COc1ccc(-c2cc3ncc(C)n3c(Nc3ncccc3C(N)=O)n2)cc1OC | inactive |
| Oc1ccc2ccccc2c1SSc1c(O)ccc2ccccc12 | inactive |
| CCC1(O)CC2CN(CCc3c([nH]c4ccccc34)[C@@](C(=O)OC)(c3cc4c(cc3OC)N(C=O)C3[C@]45CCN4CC=C[C@@](CC)([C@@H](OC(C)=O)[C@]3(O)C(=O)OC)[C@H]45)C2)C1 (stereo partly drawn) | inactive |
| CCOC(=O)N1c2ccc(C(F)(F)F)cc2[C@@H](N(Cc2cc(C(F)(F)F)cc(C(F)(F)F)c2)C(=O)OC)C[C@H]1CC | inactive |
| O[Si](CCCN1CCCCC1)(c1ccc(F)cc1)C1CCCCC1 (stereo not drawn) | inactive |
| C[C@]12CC[C@H](O)CC1=CCC1C2CC[C@]2(C)C(n3cnc4ccccc43)=CCC12 (stereo partly drawn) | inactive |
| CN(C)c1cc2c(Nc3ccc4c(cnn4Cc4ccccc4)c3)ncnc2cn1 | inactive |
| CCCCC[C@H](CC(=O)NO)C(=O)N[C@H](C(=O)N1CCC[C@H]1CO)C(C)C | inactive |
| O=C(NC1CC1)c1cccc(-c2ccc3c(NC(=O)C4CC4)n[nH]c3c2)c1 | inactive |
| CN1CCCC1CCOC(C)(c1ccccc1)c1ccc(Cl)cc1 (stereo not drawn) | inactive |
| COc1cc2c(cc1OC)-c1c(OC)c(OC)cc3c1C(C2)N(C)CC3 (stereo not drawn) | inactive |
| CCOC(=O)C1=C(C)NC(C)=C(C(=O)OCC)C1c1c(F)c(F)c(F)c(F)c1F | inactive |
| COc1cc(C)c(Sc2cnc(NC(=O)c3ccc(CNC(C)C(C)C)cc3)s2)cc1C(=O)N1CCN(C(C)=O)CC1 (stereo not drawn) | 24.3 µM (active) |
